10 compounds from PubChem BioAssay can be followed below.

Molecules are shown by their SMILES. Calls of active or inactive are those of the source.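 How the source made its calls, unless noted: active means fluorescence slope after compound addition differing from the mean of all screened samples at 99.7% confidence, in either direction; inactive means the rest.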

Test [1] is described as follows: inhibitors of TNFa-induced NFkB p65 translocation, primary screen, imaging, HUVEC, MLSMR starter and 10KST1 sets (AID 438;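 active means inhibition above 20% together with a positive visual image hit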;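 further: compound added about 3h40 before a 20 min TNFalpha stimulation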;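 on inhibition: signal is the nuclear over cytoplasmic p65 intensity ratio per well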). The note with it: HUVEC TNFa-induced p65 nuclear translocation; cell count: measured here: nuclei count (cytotoxicity indicator), at 2.08 µM; inhibition: at 2 µM, stronger effect = higher value, 0% TNFa-plus-vehicle, 100% no-TNFa wells.
The nature of test [2]: reduction of polyQ htt aggregates in cells – imaging, exon1htt(103Q)mCFP cells, high-content imaging, primary screen (AID 483;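 active means visual image review flags a hit and inhibition of aggregation exceeds 20%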;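 further: compound exposure lasted 3 days before fixation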;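 on nuclei count: percent of the per-plate median nuclei count of sample wells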). The note with it: exon1htt(103Q)mCFP cell line, aggregate imaging, at 2 µM; inhibition of aggregation: stronger effect = higher value; nuclei count: measured here: cell count, toxicity.
Test [3] in a line: endothelial E-selectin expression blockers – imaging, HUVEC, immunofluorescence, MLSMR starter and 10KST1 sets, primary screen (AID 487;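 active means visually confirmed hit in the image check and inhibition above 20%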;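 on inhibition: signal is fraction of cell area covered by stained E-selectin grains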;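 on nuclei count: 100% = median nuclei count of all wells on the same plate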). Particulars: HUVEC TNFalpha-induced E-selectin immunofluorescence imaging, at 2 µM; inhibition: stronger effect = higher value; nuclei count: measured here: cell number, toxicity.
Test [4] addresses Voltage-gated potassium channel subunit beta-2 (Rattus norvegicus) (UniProt P62483). Put plainly: inhibitors of rat Kvbeta2 reductase activity – biochemical, NADPH fluorescence, primary screen (AID 622;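 active means fluorescence slope higher than the sample average by over 3 SD, cut at about -0.22 in these data, passing the limit was not always enough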;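 further: slope of raw intensity against log time taken from 70 to 1610 s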). Particulars: recombinant KvBeta, 4-cyanobenzaldehyde reduction, at 10 µM, stronger effect = higher value.
Test [5] has the same target. Description: enhancers of rat Kvbeta2 NADPH turnover – biochemical, NADPH fluorescence, primary screen (AID 623;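 active means NADPH fluorescence slope more negative than the mean of all samples by about 3 SD, 99.7% confidence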;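 further: fluorescence intensity change per second fitted from 20 to 320 s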). The note with it: Recombinant KvBeta, NADPH fluorescence decrease slope, 10 min; at 10 µM; stronger effect = lower value.
The target of test [6] is Alpha-2C adrenergic receptor (Homo sapiens) (UniProt P18825). Put plainly: compounds altering alpha2C-coupled GIRK flux – cell-based, HEK293 alpha2C/GIRK1/2, thallium flux, primary screen (AID 624).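 Further: slope of fluorescence ratio to pre-addition baseline per second over 15 to 24 s.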 The note with it: thallium flux BTC fluorescence, at 10 µM, actives lie on both sides.
The nature of test [7]: blockers of RIG-like receptor reporter activation – cell-based, Sendai virus stimulus, luciferase, 10K MLSCN set, TLR/RLR signaling modifier project, primary screen (AID 602276;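 active means inhibition at or above 50% at 10 µM; inactive means inhibition below 50%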;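 further: firefly luciferase from ISG56 promoter only with Renilla not read in this screen; 0% = Sendai virus plus DMSO and 100% = medium plus DMSO without virus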). Particulars: HEK293 RL24 IRF3 luciferase reporter, at 10 µM, stronger effect = higher value.
A short description of test [8]: TLR3 IRF3 reporter activation blockers – cell-based, poly I:C stimulus, luciferase, 10K MLSCN set, primary screen (AID 602277;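 active means inhibition of the reporter signal at or above 50%; inactive means inhibition below 50%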). Particulars: HEK293-TLR3 RL24 IRF3 luciferase reporter, at 10 µM, stronger effect = higher value. (In general: A reporter such as luciferase makes a cellular process visible.)

Sequence of Voltage-gated potassium channel subunit beta-2 (Rattus norvegicus) (P62483 whole entry, looked up): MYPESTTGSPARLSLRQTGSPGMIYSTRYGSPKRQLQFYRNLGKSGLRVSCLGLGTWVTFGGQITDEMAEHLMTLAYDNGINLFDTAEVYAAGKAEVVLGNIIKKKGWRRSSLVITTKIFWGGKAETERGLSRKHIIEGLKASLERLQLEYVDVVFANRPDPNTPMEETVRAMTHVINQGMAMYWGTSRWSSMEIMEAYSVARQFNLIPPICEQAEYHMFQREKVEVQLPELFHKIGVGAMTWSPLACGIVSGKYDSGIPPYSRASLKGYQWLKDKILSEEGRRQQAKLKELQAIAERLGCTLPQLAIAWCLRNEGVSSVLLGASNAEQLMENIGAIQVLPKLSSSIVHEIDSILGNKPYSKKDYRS
Sequence of Alpha-2C adrenergic receptor (Homo sapiens) (P18825 whole entry, looked up): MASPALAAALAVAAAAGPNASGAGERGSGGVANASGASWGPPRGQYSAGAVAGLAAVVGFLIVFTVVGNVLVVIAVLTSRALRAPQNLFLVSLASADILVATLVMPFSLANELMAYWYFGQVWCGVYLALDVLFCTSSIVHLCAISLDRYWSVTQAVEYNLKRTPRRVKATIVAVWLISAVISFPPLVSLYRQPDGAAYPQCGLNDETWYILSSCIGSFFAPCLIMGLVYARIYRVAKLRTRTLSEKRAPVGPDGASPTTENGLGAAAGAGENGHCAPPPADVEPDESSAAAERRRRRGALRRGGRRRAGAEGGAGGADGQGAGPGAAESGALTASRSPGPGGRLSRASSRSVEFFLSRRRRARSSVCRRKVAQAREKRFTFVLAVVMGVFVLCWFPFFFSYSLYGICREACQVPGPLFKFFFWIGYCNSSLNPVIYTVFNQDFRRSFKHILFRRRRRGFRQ

For the compound `COc1ccc(C2C(C(=O)Nc3cccnc3)=C(C)Nc3nc(-c4cccs4)nn32)cc1OC` (stereo not given), the cell count in test [1] stood at 543. The inhibition – broadly, the change of the read-out against control, counted positive when it falls – is 5.1% (inactive) in test [1], 3.4% (inactive) in test [3], 7.94% (inactive) in test [7] and 31.3% (inactive) in test [8]. In test [2], the inhibition of aggregation was 2.5% (inactive). Also, the nuclei count in test [2] was determined as 84.7%; in test [3] it was 104%. In test [4], the fluorescence slope was -0.593 (inactive). In test [5], the NADPH fluorescence slope was -4.3e-05 (inactive). For the same compound, the slope in test [6] was 0.0064 (inactive).

With `Clc1cc2c(c(Cn3cnc4ccccc43)c1)OCOC2`, the cell count in test [1] stood at 566. The inhibition in test [1] is 7.5% (inactive); in test [3], 4.1% (inactive); in test [7] it was 7.15% (inactive); in test [8] it was -9.55% (inactive). Moreover, the inhibition of aggregation in test [2] was 11.8% (inactive). Besides, the results for the nuclei count in test [2] and in test [3] were 77.2% and 89.8%, respectively. In test [4], the fluorescence slope is -0.595 (inactive). Moreover, the NADPH fluorescence slope in test [5] was -3e-05 (inactive). In test [6], the slope was 0.00307 (inactive).

Take `CCOC(=O)C1CCN(c2c(NC3CCCc4ccccc43)c(=O)c2=O)CC1` (stereo not given): the cell count in test [1] was 672. Further, the inhibition in test [1] is 6.6% (inactive); in test [3], -22.1% (inactive); in test [7], 7.84% (inactive); in test [8], 29.9% (inactive). Moreover, in test [2], the inhibition of aggregation was -3.3% (inactive). For the same compound, the nuclei count came out at 86.1% in test [2] and 98.7% in test [3]. Besides, the fluorescence slope in test [4] is -0.571 (inactive). Further, the NADPH fluorescence slope in test [5] was -3e-05 (inactive). Further, the slope in test [6] is 0.00585 (inactive).

As for `COc1ccc(-c2nnn(CC(=O)c3ccc4c(c3)OCCO4)n2)cc1OC`, the cell count in test [1] came out at 507. Also, the inhibition in test [1] was -17.7% (inactive); in test [3], 17.9% (inactive); in test [7] it was 19.3% (inactive); in test [8] it was 19.3% (inactive). For the same compound, the inhibition of aggregation in test [2] was -8.1% (inactive). Besides, the figures for the nuclei count in test [2] and in test [3] were 122% and 126%, respectively. The fluorescence slope in test [4] is -0.48 (inactive). The NADPH fluorescence slope in test [5] is -4.4e-05 (inactive). Further, in test [6], the slope was 0.00479 (inactive).

With `O=c1c2ccccc2nnn1CSc1nnc2sc3ccccc3n12`, the cell count in test [1] is 558. The inhibition was -14.2% (inactive) in test [1], -56% (inactive) in test [3], 49% (inactive) in test [7] and 42.1% (inactive) in test [8]. For the same compound, in test [2], the inhibition of aggregation is -28.8% (inactive). The nuclei count was determined as 109% in test [2] and 111% in test [3]. Moreover, the fluorescence slope in test [4] is -0.521 (inactive). In test [5], the NADPH fluorescence slope is -4.5e-05 (inactive). Further, in test [6], the slope is 0.00436 (inactive).

For `CCOc1ccc(NC(=O)C2CC(=O)N(CC)C(=Nc3ccc4c(c3)OCO4)S2)cc1` (stereo not given), the cell count in test [1] is 356. Besides, the inhibition in test [1] was -6.2% (inactive); in test [3], -125% (inactive); in test [7] it was -1.73% (inactive); in test [8] it was 1.26% (inactive). Besides, the inhibition of aggregation in test [2] is 12.9% (inactive). Besides, the values for the nuclei count in test [2] and in test [3] were 81.1% and 113%, respectively. Also, the fluorescence slope in test [4] was -0.358 (inactive). Besides, the NADPH fluorescence slope in test [5] was -6.3e-05 (inactive). Further, in test [6], the slope is 0.00411 (inactive).

As to `CC(C)(C)OC(=O)NCCc1nnc(SCC(=O)c2ccc(Cl)cc2)o1`, the cell count in test [1] is 282. Moreover, the inhibition in test [1] was -3.2% (inactive); in test [3], -56.7% (inactive); in test [7], 5.48% (inactive); in test [8], 34.1% (inactive). Besides, the inhibition of aggregation in test [2] is 36.8% (inactive). The nuclei count in test [2] worked out at 77.1%; in test [3], 85.4%. Also, in test [4], the fluorescence slope is -0.495 (inactive). In test [5], the NADPH fluorescence slope is 1.3e-05 (inactive). Further, the slope in test [6] is 0.00407 (inactive).

In the case of `CCOc1ccc(CNc2ccc3c(c2)ncn3C)cc1`, the cell count in test [1] amounted to 174. In addition, the inhibition in test [1] was -3% (inactive); in test [3], 4.7% (inactive); in test [7] it was -27.2% (inactive); in test [8] it was -76.3% (inactive). Also, the inhibition of aggregation in test [2] is -8.8% (inactive). In addition, the nuclei count in test [2] was 72.5%; in test [3] it was 90.2%. Also, the fluorescence slope in test [4] is -0.435 (inactive). The NADPH fluorescence slope in test [5] is -1.3e-05 (inactive). In addition, in test [6], the slope was 0.00471 (inactive).

For `O=C(NCC1CCCO1)C1CCCN(Cc2cnn(-c3ccccc3)c2-n2cccc2)C1` (stereo not given), in test [1], the cell count was 292. The inhibition in test [1] is 0.8% (inactive); in test [3], -10.5% (inactive); in test [7], -11.1% (inactive); in test [8], -10.8% (inactive). Also, the inhibition of aggregation in test [2] is 5.3% (inactive). Besides, the nuclei count in test [2] is 86.3%; in test [3], 92.7%. The fluorescence slope in test [4] was -0.39 (inactive). The NADPH fluorescence slope in test [5] is 3.8e-06 (inactive). The slope in test [6] was 0.0039 (inactive).

Consider `O=C(CCn1c(=O)sc2ccccc21)Nc1nccs1`, for which the cell count in test [1] was found to be 575. Also, the inhibition in test [1] is -22.3% (inactive); in test [3] it was -53% (inactive); in test [7] it was -21.2% (inactive); in test [8], -66.6% (inactive). The inhibition of aggregation in test [2] is 4.1% (inactive). Further, the nuclei count was found to be 65.7% in test [2] and 98.6% in test [3]. Further, the fluorescence slope in test [4] is -0.618 (inactive). The NADPH fluorescence slope in test [5] was 3e-05 (inactive). Besides, the slope in test [6] is 0.00595 (inactive).
